Shown are actives, neighbours in structure and some others; about 7.9% of the full set was active somewhere.
HT1080 IDH1KD tx: kills HT-1080 cells with IDH1 knockdown. HT-1080 IDH1 knockdown viability, ATP luminescence, 48 h. Potency, µM (top dose mostly 46.1 µM), hits mostly cytotoxic. hit rate 2% among 360,000
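IDH1KD HT-1080 cells, 750/well, RPMI + 5% FBS; compound pinned after 2 h settling; 48 h, 37 °C; CellTiter-Glo luminescence; % activity normalised to DMSO and no-cell wells; curves fitted, classed by r2 and efficacy.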
SW480 rerep: DNA re-replication induction in SW480 cells | SW480 DNA re-replication, Hoechst DNA content imaging, 48 h | Potency, µM (series often up to 46.1 µM), actives largely listed as activators | hit rate 1.8% among 340,000 | AID 624297; further: nearly all actives have a fitted effect of over 55% in size
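250 cells/well; 23 nL cpd via pin tool; 48 hr, 37 C, 5% CO2; Hoechst 40 min; imager read of total nuclear intensity, ex 405/em 500-530 nm.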
KB-V1 MDR tox: KB-V1 MDR subline cytotoxicity. KB-V1 MDR cells viability, CellTiter-Glo, 72 h. Potency, µM (titrated, usually from 46.1 µM), actives largely listed as cytotoxic. hit rate 3.4% among 400,000; further: nearly all actives have a fitted effect of over 60% in size
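Drug-selected KB-V1 cells, grown in DMEM lacking phenol red with 10% FBS, receive compound titrations; after three days at 37 degrees C, surviving cell ATP is quantified by CellTiter-Glo luminescence and responses normalized and curve-fitted.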
MCF10A rereplic: induces DNA re-replication in MCF 10a normal breast cells; Potency, µM (series often up to 46.1 µM), actives largely listed as activators; MCF 10A DNA re-replication, Hoechst nuclear intensity, 48 h; hit rate 2.9% among 350,000; further: nearly all actives have a fitted effect of over 50% in size
HT1080-NT tox: kills 2HG-producing HT-1080-NT fibrosarcoma cells. Potency, µM (titrated, usually from 46.1 µM), most hits filed as cytotoxic. AID 686970. hit rate 1.6% among 360,000. HT-1080-NT fibrosarcoma viability, CellTiter-Glo ATP luminescence, 48 h;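 further: NT is the 2HG producing partner of a matched IDH1 knockdown line; nearly all actives have a fitted effect of over 55% in size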
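Luminescent CellTiter-Glo readout after 48 hours of compound exposure at 37 degrees C defined viability of HT-1080-NT cells. Activity was normalized to DMSO wells and cell-free media wells; concentration-response curves were fitted and assigned curve classes.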
KB-3-1 cytotox: kills parental KB-3-1 adenocarcinoma cells; KB-3-1 viability, CellTiter-Glo ATP luminescence, 72 h; Potency, µM (highest dose often 46.1 µM), actives largely listed as cytotoxic; hit rate 1.4% among 400,000; AID 1347075; further: nearly all actives have a fitted effect of over 60% in size
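KB-3-1 parental drug-naive adenocarcinoma cells in DMEM/10% FBS, incubated 72 h at 37 C with pin-transferred compounds across a concentration series. Viability by CellTiter-Glo luminescence; concentration-response curves fitted after normalization.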
Each line names hits and unclear results; the compound was inactive in the other large screens. The call rests on the fitted dose curve; in most records, active means well fitted curve in the direction sought with a large enough effect; inconclusive means small, poorly fitted or top-dose-only effect, or another doubt; inactive means no such curve, though single readings can be large; an effect the other way counts as inactive or inconclusive.

COCC(C)N=C1SCCN1Cc1ccccc1 (configuration not stated)	none
Clc1ccc(-c2nc(NCCCN3CCOCC3)c3ccccc3n2)cc1	HT1080 IDH1KD tx inconclusive, SW480 rerep inconclusive, KB-V1 MDR tox inconclusive, HT1080-NT tox 23.1µM
CC(C)CN(C)Cc1c(C(=O)N2CCc3ccccc3C2)nc2ccc(Cl)cn12	KB-V1 MDR tox 16.4µM, HT1080-NT tox inconclusive, KB-3-1 cytotox inconclusive
C/C(=N\NC(=O)c1n[nH]c2c1CCC2)c1cccs1	SW480 rerep inconclusive
CN=C1c2ccccc2CN1c1cccc(C(=O)OC)c1	none
CCCCn1c(N)c(N(Cc2ccccc2OC)C(=O)CN2C(=O)NC3(CCCC3)C2=O)c(=O)[nH]c1=O	none
Cn1nc(C(F)(F)F)c(C(=O)Nc2ccc(F)cc2F)c1Sc1cccc(Cl)c1	HT1080 IDH1KD tx inconclusive, SW480 rerep inconclusive, KB-V1 MDR tox 16µM, MCF10A rereplic inconclusive
COc1cc(CNn2nnnc2N)ccc1OCc1c(Cl)cccc1Cl	KB-V1 MDR tox 14.6µM, KB-3-1 cytotox 16.4µM
O=C(Nc1ccncc1)Nc1cccc(Cl)c1Cl	none
COC(=O)c1ccc(N2CCN(C)CC2)c(NC(=O)c2cc3ccccc3o2)c1	KB-V1 MDR tox 3.26µM
CN=C(Nc1ccccc1)SC1CC(=O)N(c2ccc(C(=O)OC)cc2)C1=O (configuration not stated)	none
CSCCC(NC(=O)COc1ccccc1)C(=O)OCC(=O)c1ccccc1 (configuration not stated)	none
O=C(Nc1ccccc1)C1=C[C@H](c2ccc(C(F)(F)F)cc2)C[C@H](OCc2ccc(CO)cc2)O1	MCF10A rereplic 25.9µM, HT1080-NT tox inconclusive
COc1ccc(CC(=O)Nc2cccc(-c3nnc(-c4ccco4)o3)c2)cc1	KB-V1 MDR tox inconclusive
COc1ccc(C2CC(c3ccccc3O)=NN2c2ccccc2)cc1 (configuration not stated)	SW480 rerep 18µM, MCF10A rereplic 16µM
Cc1cc(NC(=O)CSc2ccc3nnc(-c4ccc(Cl)cc4)n3n2)no1	KB-V1 MDR tox inconclusive
COc1ccc(NC(=O)CSc2nc3sc(C)cc3c(=O)n2C)c(OC)c1	KB-V1 MDR tox 8.2µM, HT1080-NT tox inconclusive
COc1ccc(C(=O)CCN2CCN(c3ccccc3F)CC2)cc1	HT1080 IDH1KD tx inconclusive, SW480 rerep inconclusive, MCF10A rereplic 5.8µM, HT1080-NT tox inconclusive
CCN(CC(=O)NC(=O)NCc1ccccc1)CC(=O)Nc1cc(Cl)ccc1C	HT1080 IDH1KD tx inconclusive, KB-3-1 cytotox inconclusive
COc1cc(NC(=S)Nc2cccc(Cl)c2Cl)c(OC)cc1Cl	none
Cc1cnc(C)c(Nc2nc(C(N)Cc3ccccc3)cs2)n1 (configuration not stated)	HT1080 IDH1KD tx inconclusive, HT1080-NT tox inconclusive (no result: SW480 rerep, MCF10A rereplic)
O=C(Cc1cccs1)NCCSc1c(-c2ccc(Cl)cc2)[nH]c2ccccc12	HT1080 IDH1KD tx inconclusive, SW480 rerep inconclusive, MCF10A rereplic 21µM, HT1080-NT tox inconclusive, KB-3-1 cytotox inconclusive
COc1ccc(/C=N/NC(=O)c2csc(-n3nc(C)cc3C(F)(F)F)n2)cc1	SW480 rerep inconclusive, MCF10A rereplic inconclusive, KB-3-1 cytotox 7.3µM
CCS(=O)(=O)N1CCc2cc(C(=O)N3CCN(c4cccc(C(F)(F)F)c4)CC3)ccc21	KB-V1 MDR tox inconclusive, KB-3-1 cytotox 16µM (no result: HT1080 IDH1KD tx, SW480 rerep, MCF10A rereplic, HT1080-NT tox)
Cc1ccc(SCc2nn(C)c(Cl)c2C=O)cc1	KB-V1 MDR tox inconclusive
Cc1nn(Cc2ccc(C(=O)Nc3ccc(C(=O)OC(C)C)cc3)o2)c(C)c1Cl	HT1080 IDH1KD tx inconclusive, KB-V1 MDR tox 23µM, MCF10A rereplic inconclusive, HT1080-NT tox inconclusive
CC(Oc1ccccc1)C(=O)N(CCC1=CCCCC1)c1c(N)n(Cc2ccccc2)c(=O)[nH]c1=O (configuration not stated)	HT1080 IDH1KD tx inconclusive, SW480 rerep inconclusive, MCF10A rereplic inconclusive, HT1080-NT tox 23µM
Cc1cnc(C(=O)OCc2cc(=O)n3c(C)cccc3n2)cn1	none

Screening data: PubChem, National Center for Advancing Translational Sciences (NCATS)
